Screening results: PubChem, National Center for Advancing Translational Sciences (NCATS)
IL1B secr inh = inflammasome signaling inhibition, IL-1 beta readout. THP-1 LPS/ATP IL-1B secretion, AlphaLISA, 16 h; stronger effect = lower value. activity change, % at 57.5 µM. hit rate 4.7% among 360,000. AID 743279; in the data active = activity change below about -50%; inconclusive = mostly about -30% to -49%
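Secreted IL-1B measured by AlphaLISA bead assay after 16 h compound exposure of THP-1 cells; compounds (final up to 57.5 uM) added 1 h before LPS (250 ng/mL) and ATP (1.25 mM) stimulation; lower signal means less secretion.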
DT40 TDP1 CPT = growth inhibition of DT40 Tdp1-/-;hTDP1 cells with camptothecin (screen for TDP1 inhibitors); chicken DT40 Tdp1-/-;hTDP1 cells + 20 nM CPT, ATP luminescence, 48 h; hit rate 12% among 420,000; AID 686979; Potency, µM (highest dose often 46.2 µM), without a hit: at the highest dose activity change, negative = growth inhibition, hits mostly inhibitors; note: potency is the fitted concentration of half-maximal effect; nearly all actives have a fitted effect of over 55% in size
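Chicken DT40 Tdp1-/- cells complemented with human TDP1, 400 cells/well, exposed to compounds plus 20 nM camptothecin for at least 48 h at 37 C; viability read as ATP content by CellTiter-Glo luminescence.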
DT40 TDP1 no CPT = qHTS for Inhibitors of human tyrosyl-DNA phosphodiesterase 1 (TDP1): qHTS in cells in absence of CPT. DT40 Tdp1-/- hTDP1 cells, no CPT, ATP luminescence, 48 h. Potency, µM (highest dose often 46.2 µM), for the others: at the top dose activity change, negative = growth inhibition, actives largely listed as inhibitors. hit rate 15% among 420,000; note: potency is the fitted concentration of half-maximal effect; nearly all actives have a fitted effect of over 55% in size
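Seeded 400 DT40-hTDP1 cells/well (vehicle DMSO, no 20 nM CPT); pinned compounds; ≥48 hr at 37 °C; CellTiter-Glo luminescence as viability measure.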
12-LOX inh = inhibitors of human 12S-lipoxygenase ALOX12 | hit rate 1.1% among 580,000 | purified 12hLO, xylenol orange hydroperoxide absorbance | Potency, µM (top dose mostly 108 µM), for inactives: at the highest dose activity change, negative = inhibition, most hits filed as inhibitors; note: potency is the fitted concentration of half-maximal effect
Target sequence (P18054 whole entry, looked up): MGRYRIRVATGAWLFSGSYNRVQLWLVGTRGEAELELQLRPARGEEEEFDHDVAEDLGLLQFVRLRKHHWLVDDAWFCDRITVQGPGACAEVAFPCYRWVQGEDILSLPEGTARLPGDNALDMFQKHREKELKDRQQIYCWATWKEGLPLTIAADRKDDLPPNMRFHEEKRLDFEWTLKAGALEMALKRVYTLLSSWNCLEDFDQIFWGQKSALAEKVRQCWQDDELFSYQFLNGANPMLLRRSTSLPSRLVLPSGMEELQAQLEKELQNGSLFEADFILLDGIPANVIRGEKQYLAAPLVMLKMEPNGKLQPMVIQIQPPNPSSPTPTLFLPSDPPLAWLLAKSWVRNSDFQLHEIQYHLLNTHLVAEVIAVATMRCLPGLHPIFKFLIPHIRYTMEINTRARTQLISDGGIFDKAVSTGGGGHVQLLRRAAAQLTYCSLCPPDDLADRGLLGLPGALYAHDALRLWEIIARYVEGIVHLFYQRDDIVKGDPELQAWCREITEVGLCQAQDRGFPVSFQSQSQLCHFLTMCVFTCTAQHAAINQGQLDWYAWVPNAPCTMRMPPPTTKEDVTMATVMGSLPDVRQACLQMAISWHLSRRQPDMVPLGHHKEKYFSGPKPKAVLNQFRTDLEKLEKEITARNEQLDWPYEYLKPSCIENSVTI
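Purified human 12hLO (150 nM final) in 25 mM Hepes, 0.01% Triton X-100, pH 7.0 was preincubated 15 min at room temperature with compound. Then 40 uM arachidonic acid was added, 30 min. Hydroperoxide was read by Fe-XO absorbance ratio 573/405 nm.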
HT1080 IDH1KD tx = HT-1080 IDH1 knockdown cell toxicity (counter line). HT-1080 IDH1 knockdown viability, ATP luminescence, 48 h. Potency, µM (series often up to 46.1 µM), for inactives: top-dose activity, negative = toxicity, most hits filed as cytotoxic. hit rate 2% among 360,000;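 note: potency is the fitted concentration of half-maximal effect; 0% = DMSO wells and -100% = cell-free medium wells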
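Viability of IDH1-knockdown HT-1080 fibrosarcoma cells was assessed by CellTiter-Glo after 48 h at 37 °C with titrated compound; concentration-effect curves were classified by fit quality and response size.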
HT1080-NT tox = kills 2HG-producing HT-1080-NT fibrosarcoma cells. hit rate 1.6% among 360,000. AID 686970. Potency, µM (series often up to 46.1 µM), inactives show top-dose activity, negative = less viability, actives largely listed as cytotoxic. HT-1080-NT fibrosarcoma viability, CellTiter-Glo ATP luminescence, 48 h;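 note: NT is the 2HG producing partner of a matched IDH1 knockdown line; potency is the fitted concentration of half-maximal effect; 0% = DMSO-treated cells and -100% = media-only wells without cells; nearly all actives have a fitted effect of over 55% in size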
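Luminescent CellTiter-Glo readout after 48 hours of compound exposure at 37 degrees C defined viability of HT-1080-NT cells. Activity was normalized to DMSO wells and cell-free media wells; concentration-response curves were fitted and assigned curve classes.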
The depositor's hits bear a star; i = inactive; ? = inconclusive; nt = no result shown; ! = not active in a repeat; [ ] = another dose, or the depositor's remark. Shown is part of a subset that was picked to be rich in hits. Unless noted, calls come from the whole dose curve; as a rule, active = well fitted curve in the direction sought with a large enough effect; inconclusive = small, poorly fitted or top-dose-only effect, or another doubt; inactive = no such curve, though single readings can be large; an effect the other way counts as inactive or inconclusive. Unless noted, % is set by controls: 0 for no effect and ±100 for the full control effect.

SMILES	IL1B secr inh	DT40 TDP1 CPT	DT40 TDP1 no CPT	12-LOX inh	HT1080 IDH1KD tx	HT1080-NT tox
Cc1cccc(NC(=O)c2c(C)cc(C)nc2SCC(=O)c2ccccc2)c1	nt	?	16µM*	5%	nt	nt
CS(=O)(=O)Oc1ccc2c(=O)c(-c3ccc(Br)cc3)coc2c1	nt	nt	nt	-14%	nt	nt
CCc1nc(-c2c3n(c(=O)n(CC(=O)NC(C)(C)C)c2=O)CCCC3)no1	nt	nt	nt	15%	nt	nt
S=C(Nc1ccccc1Cl)NC1CCN(Cc2ccccc2)CC1	-7	21µM*	18µM*	-22%	1%	-2%
Cc1cc(C)c2[nH]c(=S)cc(C)c2c1	-9	-21%	-34%	6.3µM*!	13%	5%
O=C([C@@H]1C[C@H](Oc2cccnc2)CN1S(=O)(=O)c1cccc(F)c1)N1CCCC1	nt	nt	nt	28%	nt	nt
COc1ccc(-c2cc(NC(=O)Cc3cccs3)n(C3CCS(=O)(=O)C3)n2)cc1 (stereo unspecified)	nt	nt	nt	-28%	nt	nt
COc1ccccc1S(=O)(=O)CC(O)COc1ccc(F)cc1Cl (stereo unspecified)	-62*	-9%	-32%	-17%	-2%	-13%
CC1CC(C)(C)N(C(=O)CSc2ccc(-c3ccc(F)cc3)nn2)c2ccccc21 (stereo unspecified)	-90*	?	22µM*	-2%	?	?
CN1CCCCCCN(Cc2ccc3[nH]ccc3c2)[C@H]2CCC[C@H]2C1=O	nt	nt	nt	47%	nt	nt
CN(C)C(=O)C#Cc1ccccc1	-10	2%	-18%	19%	25%	16%
O=c1c(-c2ccccc2)coc2cc(OCCN3CCCCC3)ccc12	nt	nt	nt	-3%	nt	nt
CCOc1ccccc1N1CC(C(=O)NCCC2=CCCCC2)CC1=O (stereo unspecified)	-18	?	-29%	-16%	-3%	0%
O=C(CCC(=O)c1cccs1)OCC(=O)c1ccc(-c2ccccc2)cc1	nt	nt	nt	2%	nt	nt
CCOc1ccc2c(c1)C(=NNC(=O)c1ccncc1)c1cc(OCC)ccc1-2	64	3.7µM*	5.2µM*	13%	-10%	2%
CCCNC(=O)NC(=O)Cn1nnc(-c2ccc(F)c(C)c2)n1	nt	nt	nt	-1%	nt	nt
Cc1ccc(Sc2cc(NCCCO)c([N+](=O)[O-])c3nonc23)cc1	-17	2.3µM*	2.9µM*	-17%	5%	5%
Cc1ccc(-n2nnc(C(=O)NCCc3ccccc3)c2C2CC2)cc1	nt	nt	nt	24%	nt	nt
CCOC(=O)CCS(=O)(=O)c1ccc(-c2ccc(S(=O)(=O)CCC(=O)OCC)cc2)cc1	-99*	-13%	-12%	17%	4%	5%
Cc1ccc(Nc2nnc(SCC(=O)c3ccc(O)cc3O)s2)cc1	31	-29%	?	45µM*	-18%	-25%
CNC(=O)[C@@H]1CN(C(=O)c2ccc(OC)c(F)c2)C[C@H]1COC	nt	nt	nt	22%	nt	nt
O=C(NCc1ccncc1)C1c2ccccc2C(=O)N(C2CCCC2)C12CCCCC2 (stereo unspecified)	nt	nt	nt	32%	nt	nt
CCc1ccc2c(c1)C1(C(=O)N2)N2CCCC2C(C(=O)c2ccc3ccccc3c2)C12C(=O)Nc1ccccc12 (stereo unspecified)	-99*	?	?	-27%	21µM*	18µM*
O=C(c1csnn1)N1CCC2(CC1)CN(C(c1ccccc1)c1ccccc1)C2	nt	-15%	?	-17%[57.4 µM]	nt	nt
Cc1ccc(-c2noc(CN(C3CCCCC3)S(=O)(=O)c3ccc(C)cc3)n2)cc1	nt	13µM*	10µM*	-12%	nt	nt
SMILES	IL1B secr inh	DT40 TDP1 CPT	DT40 TDP1 no CPT	12-LOX inh	HT1080 IDH1KD tx	HT1080-NT tox
Cn1ncc(N2CCCC(CC(=O)NCc3cccs3)C2)cc1=O (stereo unspecified)	nt	nt	nt	27%	nt	nt
Cc1ccccc1S(=O)(=O)N1CCCC(CCC(=O)NC2CC2)C1 (stereo unspecified)	nt	nt	nt	33%	nt	nt
Cc1ccc2[nH]c(=O)c(CN(Cc3ccccc3Cl)C(=O)N3CCOCC3)cc2c1	?	?	21µM*	0%	-8%	-12%
CCCCCCCCNc1ncnc2ccccc12	-61*	0.29µM*	0.26µM*	nt	?	?
CC1CN(Cc2c(O)ccc3c2oc(=O)c2ccccc23)CC(C)O1 (stereo unspecified)	-14	15µM*	15µM*	5.6µM*	-7%	?
COc1ccc(-c2cc(C(F)(F)F)n3nc(C(=O)NCCCn4ccnc4)cc3n2)cc1	-59*	-30%	?	402%	-1%	-2%
N[C@H]1CN(C(=O)c2ccc(N3CCCCC3)cc2)C[C@@H]1c1ccccc1	nt	nt	nt	40%	nt	nt
COc1ccc(-c2cc(=O)c3cc(F)ccc3[nH]2)cc1	2	?	?	-24%	13%	-1%
CC(=O)N1N=C(c2cccc(O)c2)CC1c1cccs1 (stereo unspecified)	-12	15µM*	?	0%	-9%	-1%
S=C(NCc1ccco1)N1CCC(c2nc3ccccc3o2)CC1	-16	-2%	16%	-8%	3%	?
CNC(=O)[C@@H]1C[C@H](n2cc(CN(C)C(=O)Nc3ccccc3)nn2)CN1	nt	nt	nt	45%	nt	nt
Cc1ccc(C)c(OCCn2cc(/C=C(/C#N)C(=O)NCC3CCCO3)c3ccccc32)c1 (stereo unspecified)	0	16µM*	?	-22%	-12%	-8%
COc1ccc(C2c3sc(=O)[nH]c3SC3C4CCC(C4)C23)cc1OC (stereo unspecified)	11	?	?	-35%	-11%	-5%
Nc1ccn(CCCN2CCN(Cc3cccc4ccccc34)CC2)c(=O)n1	16	-5%	?	3%	3%	3%
O=S(=O)(c1ccc(-c2ccccn2)s1)N1CCC2(CC1)OCCO2	23	-3%	?	?	-4%	-3%
Cc1cccc2c1nc1n2[C@@H](CNC(=O)c2ccc(C#N)cc2)COC1	nt	nt	nt	25%[176 µM]	nt	nt
CC(=O)Nc1ccc(S(=O)(=O)N(Cc2ccco2)Cc2cc3ccccc3[nH]c2=O)cc1	0	?	?	10%	-9%	-28%
Cc1ncc(C(O)c2ccccc2)n1Cc1ccccc1 (stereo unspecified)	15	?	23µM*	0%	-2%	-6%
